# Measured values reported in PubChem BioAssay (NCATS).
# Inconclusive results are not listed. A number with no mark means an inactive call. The source made the active and inactive calls. The call rests on the fitted dose curve; in most records, active means well fitted cell-killing curve with a large enough effect; inconclusive means small, poorly fitted or top-dose-only effect, or effect the other way; inactive means flat fitted curve, though single readings scatter.
# Test system: CAOV3
# Test: Primary qHTS to identify gynecologic anti-cancer compounds using libraries of approved drugs and bioactive compounds (AID 1345084); further: nearly all actives have a fitted effect of over 55% in size
# Conditions: Gynecologic cancer cell panel viability, ATPlite luminescence, 48 h; series mostly up to 57.5 µM; activity change, negative = cytotoxicity: at the top concentration
# Outline: (§1)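 Cells, 1,000 per well, were allowed to settle for 16 h at 37 C before compound addition. Five concentrations were tested for 48 h, and viability was read by ATPlite luminescence after 15 min at room temperature.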
# On the % scale 0 is the no-effect control and ±100 the full control effect; potency means the concentration at half of the fitted maximal effect.
row,Structure (SMILES),"activity change, negative = cytotoxicity"
1,CC(C)NC(=O)N1CC[C@H](N=C2Nc3cc(F)ccc3N(CC(F)F)c3ccc(Cl)cc32)C1,-26.1% [at 11.6 µM]
2,O=C(Nc1nnc(-c2ccc3c(c2)OCCO3)o1)C1CCCCC1,-27.6%
3,CC(C)C[C@@H](N)C(=O)N[C@H]1C(=O)N[C@@H](CC(N)=O)C(=O)N[C@H]2C(=O)N[C@H]3C(=O)N[C@H](C(=O)N[C@H](C(=O)O)c4cc(O)cc(O)c4-c4cc3ccc4O)[C@H](O)c3ccc(c(Cl)c3)Oc3cc2cc(c3O[C@@H]2O[C@H](CO)[C@@H](O)[C@H](O)[C@H]2O[C@H]2C[C@](C)(N)[C@H](O)[C@H](C)O2)Oc2ccc(cc2Cl)[C@H]1O,-25.5% [at 25.3 µM]
4,CC(C)c1cccc(C(C)C)c1NC(=O)Nc1ccc(Sc2ccc([N+](=O)[O-])cc2)cc1,-12.7%
5,CC(C)(C)[C@H](NC(=O)c1ccc(N)c(Cl)c1)C(=O)N1CCC[C@H]1C(=O)N[C@H](C#N)CC(=O)O,-20.1%
6,COc1cc(CCO)ccc1O[C@@H]1O[C@H](CO)[C@@H](O)[C@H](O)[C@H]1O,-1.85% [at 38.5 µM]

# Test system: CASKI
# Test: as above
# Conditions: Gynecologic cancer cell panel viability, ATPlite luminescence, 48 h; series mostly up to 57.5 µM; activity change, negative = cytotoxicity: at the top concentration
# Outline: as §1
row,Structure (SMILES),"activity change, negative = cytotoxicity"
1,CC(=O)O[C@H]1CC(C)(C)CC2[C@]13CO[C@@]21CCC2[C@@]4(C)CC[C@H](O[C@@H]5OC[C@H](O[C@@H]6O[C@H](CO)[C@@H](O)[C@H](O)[C@H]6O[C@@H]6OC[C@@H](O)[C@H](O)[C@H]6O)[C@H](O)[C@H]5O[C@@H]5O[C@H](CO)[C@@H](O)[C@H](O)[C@H]5O)[C@@](C)(CO)C4CC[C@@]2(C)[C@]1(C)C[C@H]3O (some centres not stated),-20.7% [at 11.6 µM]
2,CC(=O)CC(=O)Nc1ccc(Cl)c(C(F)(F)F)c1,-5.76%
3,CC(NC(=O)Cc1cc(F)cc(F)c1)C(=O)NC1C(=O)N(C)c2ccccc2-c2ccccc21 (configuration not stated),-19%
4,N#Cc1ccc(COc2ccc(-c3cccc4nc(NC(=O)C5CC5)nn34)cc2)cn1,-21.6%
5,C=C1C(=O)O[C@@H]2[C@H]3C(C)=CC(=O)C3=C(C)[C@@H](OC(=O)/C(C)=C\C)[C@H](O)[C@@H]12,-15% [at 38.5 µM]
6,C=C1C(=O)O[C@H]2CC(=C)[C@H]3CC[C@@](C)(O)[C@@H]3CC12 (some centres not stated),-23.9%
7,CC1(C)CN(C(=O)c2ccc(-c3cccc4nc(NC(=O)C5CC5)nn34)cc2)C1,-9.25%
8,Oc1cccc(-c2c3nc(c(-c4cccc(O)c4)c4ccc([nH]4)c(-c4cccc(O)c4)c4nc(c(-c5cccc(O)c5)c5ccc2[nH]5)CC4)C=C3)c1,-12.5%
9,C=C1C(=O)OC2/C=C(\C)CC/C=C(\C)CC(OC(C)=O)C12 (configuration not stated),-3.83%
10,CCC(C)C(=O)OC1C(C)C2(O)C(C=C(CO)CC3(O)C(=O)C(C)=CC32)C2C(C)(C)C12OC(=O)C(C)C (configuration not stated),-0.637% [at 25.3 µM]
11,CCOC(=O)c1csc(Nc2ccc(Cl)cc2)n1,-7.44%
12,Cc1ccc(-c2c(C(=O)CCl)n(CCCO)c3ncnc(N)c23)cc1,-4.81%
13,CCn1c(=O)c(-c2ccc(-c3cncs3)cc2Cl)cc2cnc(Nc3ccc(N4CCN(C)CC4)cc3)nc21,-11.2%
14,Cc1ccc(-c2ncccn2)c(C(=O)N2C[C@H](COc3ccc(F)cn3)CC[C@H]2C)c1,-22.5%
15,CC(CCC1(O)OC2CC3C4CC=C5CC(O[C@@H]6O[C@H](CO)[C@@H](O[C@@H]7O[C@@H](C)[C@H](O)[C@@H](O)[C@H]7O)[C@H](O)[C@H]6O[C@@H]6O[C@@H](C)[C@H](O)[C@@H](O)[C@H]6O)CCC5(C)C4CCC3(C)C2C1C)CO[C@@H]1O[C@H](CO)[C@@H](O)[C@H](O)[C@H]1O (some centres not stated),1.54% [at 11.6 µM]
16,CC(C)NC(=O)N1CC[C@H](N=C2Nc3cc(F)ccc3N(CC(F)F)c3ccc(Cl)cc32)C1,-4.9% [at 11.6 µM]
17,O=C(Nc1nnc(-c2ccc3c(c2)OCCO3)o1)C1CCCCC1,-14%
18,CC(C)c1cccc(C(C)C)c1NC(=O)Nc1ccc(Sc2ccc([N+](=O)[O-])cc2)cc1,14.5%
19,CC(C)(C)[C@H](NC(=O)c1ccc(N)c(Cl)c1)C(=O)N1CCC[C@H]1C(=O)N[C@H](C#N)CC(=O)O,-13.5%
20,CC(=O)O[C@H]1CC[C@]2(C)[C@H]3CC[C@]4(C)Oc5oc(C)cc(=O)c5C[C@H]4[C@]3(C)CC[C@H]2C1(C)C,-12.3% [at 25.3 µM]

# Test system: Es-2
# Test: as above
# Conditions: Gynecologic cancer cell panel viability, ATPlite luminescence, 48 h; series mostly up to 57.5 µM; activity change, negative = cytotoxicity: at the top concentration
# Outline: as §1
Structure (SMILES),"activity change, negative = cytotoxicity",Potency
CC(=O)CC(=O)Nc1ccc(Cl)c(C(F)(F)F)c1,-0.609%,
CCCOc1ccc(CCc2nc3cc(-c4c(C)noc4C)ccc3n2CCN2CCOCC2)cc1,1.02%,
CC(NC(=O)Cc1cc(F)cc(F)c1)C(=O)NC1C(=O)N(C)c2ccccc2-c2ccccc21 (configuration not stated),-3.25%,
N#Cc1ccc(COc2ccc(-c3cccc4nc(NC(=O)C5CC5)nn34)cc2)cn1,10%,
C=C1C(=O)O[C@H]2CC(=C)[C@H]3CC[C@@](C)(O)[C@@H]3CC12 (some centres not stated),-18.5%,
C=C(C)[C@@H]1CC=C(COC(=O)NC(=O)c2ncn3c(=O)n(C)nnc23)CC1,,20 µM (active)
CC1(C)CN(C(=O)c2ccc(-c3cccc4nc(NC(=O)C5CC5)nn34)cc2)C1,0.571%,
CCN(CC)C(=O)c1ccc(Nc2nc(OCC3CCCCC3)c3[nH]cnc3n2)cc1,-25.5%,
CCC(C)(OC(C)=O)C(=O)O[C@H]1[C@H](OC(C)=O)[C@]2(CO)[C@H](O)[C@H](O)[C@]3(C)C(=CCC4[C@@]5(C)CC[C@H](O[C@@H]6O[C@H](C(=O)O)[C@@H](O)[C@H](O[C@@H]7OC[C@H](O)[C@H](O[C@@H]8OC[C@H](O)[C@H](O)[C@H]8O)[C@H]7O)[C@H]6O[C@@H]6O[C@H](CO)[C@@H](O)[C@H](O)[C@H]6O)C(C)(C)C5CC[C@]43C)[C@@H]2CC1(C)C (some centres not stated),-8.22% [at 6.55 µM],
FC(F)(F)c1ccccc1-c1cc(C(F)(F)F)c2nc(C3=NOC4(CCCCC4)C3)[nH]c2c1,-0.555%,
CCn1c(=O)c(-c2ccc(-c3cncs3)cc2Cl)cc2cnc(Nc3ccc(N4CCN(C)CC4)cc3)nc21,0.518%,
Cc1ccc(-c2ncccn2)c(C(=O)N2C[C@H](COc3ccc(F)cn3)CC[C@H]2C)c1,-17.9%,
COc1cc2ncnc(Oc3ccc(CC(=O)Nc4cnn(C(C)C)c4)cc3)c2cc1OC,21.3%,
O=C(Nc1ccnc(NC(=O)C2CC2)c1)c1c(Cl)cccc1Cl,,22.4 µM (active)
CC(CCC1(O)OC2CC3C4CC=C5CC(O[C@@H]6O[C@H](CO)[C@@H](O[C@@H]7O[C@@H](C)[C@H](O)[C@@H](O)[C@H]7O)[C@H](O)[C@H]6O[C@@H]6O[C@@H](C)[C@H](O)[C@@H](O)[C@H]6O)CCC5(C)C4CCC3(C)C2C1C)CO[C@@H]1O[C@H](CO)[C@@H](O)[C@H](O)[C@H]1O (some centres not stated),4.17% [at 11.6 µM],
CC(C)NC(=O)N1CC[C@H](N=C2Nc3cc(F)ccc3N(CC(F)F)c3ccc(Cl)cc32)C1,5.14% [at 11.6 µM],
O=C(Nc1nnc(-c2ccc3c(c2)OCCO3)o1)C1CCCCC1,-7.1%,
CC(C)c1cccc(C(C)C)c1NC(=O)Nc1ccc(Sc2ccc([N+](=O)[O-])cc2)cc1,-1.07%,
CC(C)(C)[C@H](NC(=O)c1ccc(N)c(Cl)c1)C(=O)N1CCC[C@H]1C(=O)N[C@H](C#N)CC(=O)O,0.829%,
O=c1cc(N2CCOCC2)nc2c3ccccc3ccn12,-20.7%,
CC(=O)O[C@H]1CC[C@]2(C)[C@H]3CC[C@]4(C)Oc5oc(C)cc(=O)c5C[C@H]4[C@]3(C)CC[C@H]2C1(C)C,0.681% [at 25.3 µM],
